FLuc modulator: firefly luciferase modulation, counter-screen for miR-21 project; AID 588342; purified FLuc, Km substrates, luminescence inhibition; Potency, µM (series often up to 57.5 µM), most hits filed as inhibitors; 6.9% of 360,000 active; P08659; further: nearly all actives have a fitted effect of over 55% in size
Target sequence (P08659 whole entry, looked up): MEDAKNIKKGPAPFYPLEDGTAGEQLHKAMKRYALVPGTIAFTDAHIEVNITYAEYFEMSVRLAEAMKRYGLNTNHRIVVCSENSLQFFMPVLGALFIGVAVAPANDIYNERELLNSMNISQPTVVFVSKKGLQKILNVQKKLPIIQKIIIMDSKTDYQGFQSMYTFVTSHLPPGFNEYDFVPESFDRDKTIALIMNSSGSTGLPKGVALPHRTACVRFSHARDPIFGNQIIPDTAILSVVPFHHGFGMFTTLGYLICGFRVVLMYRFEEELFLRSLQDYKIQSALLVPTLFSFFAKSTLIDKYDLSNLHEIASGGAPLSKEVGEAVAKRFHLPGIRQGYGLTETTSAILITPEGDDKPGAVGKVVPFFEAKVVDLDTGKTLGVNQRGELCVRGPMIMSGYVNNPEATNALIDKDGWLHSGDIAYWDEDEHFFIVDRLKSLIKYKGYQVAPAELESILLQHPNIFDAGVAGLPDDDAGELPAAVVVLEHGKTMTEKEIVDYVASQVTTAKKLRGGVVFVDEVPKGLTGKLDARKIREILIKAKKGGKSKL
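Biochemical qHTS of compounds, final roughly 60 µM downward over six points, against 10 nM purified firefly luciferase using Km concentrations of substrates (10 uM D-luciferin, 10 uM ATP) in Tris acetate pH 7.5 buffer; luminescence output.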
ELG1 genotox: genotoxicity induction in ELG1-luciferase HEK293T cells | Potency, µM (doses to about 46 µM), most hits filed as activators | 1.3% of 330,000 active | HEK293T ELG1-luciferase reporter, luminescence, 16 h; further: nearly all actives have a fitted effect of over 60% in size
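Step 1: seed 2,000 HEK293T ELG1-luciferase cells per well. Step 2: add compound or DMSO, incubate 16 hr at 37 °C. Step 3: ONE-Glo, 30 min at room temperature, read luminescence.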
Rab9 promoter act: Rab9 promoter activation; Huh7 Rab9 promoter-luciferase reporter, luminescence, 24 h; Potency, µM (titrated, usually from 9.22 µM), hits mostly activators; 2.8% of 320,000 active; further: nearly all actives have a fitted effect of over 60% in size
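Luminescence read-out: Huh7 cells stably expressing Rab9-luciferase, treated 24 h with compound at 37 °C, then lysed with luciferase reagent for 10 min at ambient before reading.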
SMN2 splice enh: increases expression of the SMN2 splice variant. HEK293 SMN2-luciferase splicing reporter, luminescence, 30-36 h. Potency, µM (top dose mostly 46.1 µM), actives largely listed as activators. 2.8% of 210,000 active; further: nearly all actives have a fitted effect of over 55% in size
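HEK293 cells carry an SMN2 minigene-luciferase reporter in which exon 7 inclusion puts luciferase in frame. Cells were seeded at 2000 cells/well, attached for 10-12 hours, then exposed to compounds for 30-36 hours at 37C before ONE-Glo luminescence.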
NPC1 prom act: activators of NPC1 promoter | Huh7 NPC1 promoter luciferase reporter, 24 h | 2.4% of 320,000 active | Potency, µM (top dose mostly 9.22 µM), actives largely listed as activators; further: nearly all actives have a fitted effect of over 60% in size
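Luciferase expression driven by the NPC1 promoter was measured in stably transfected Huh7 cells after a 24 h compound incubation, using a luciferase reagent and a luminescence read.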
Each line names hits and unclear results; the compound was inactive in the other large screens. Sampled rows, rich in hits. Any-hit rate of the full collection: about 7.4%. The call rests on the fitted dose curve; in most records, active means well fitted curve in the direction sought with a large enough effect; inconclusive means small, poorly fitted or top-dose-only effect, or another doubt; inactive means no such curve, though single readings can be large; an effect the other way counts as inactive or inconclusive.

Cc1cc(C)cc(-n2ccnc2SCC(=O)Nc2ccc(C)c(Cl)c2)c1	none (no result: ELG1 genotox, Rab9 promoter act, SMN2 splice enh, NPC1 prom act)
CCn1c(C)nc2cc(C(=O)NNC(=O)Nc3ccc(Cl)cc3)ccc21	Rab9 promoter act 1.4µM, NPC1 prom act inconclusive
CCCCNC(=S)Nc1ccc(-c2nc3ccc(C)cc3s2)cc1	FLuc modulator 1.7µM, ELG1 genotox 4.6µM, Rab9 promoter act 2.8µM, SMN2 splice enh 3.5µM, NPC1 prom act 3.5µM
Cc1ccc(NC(=O)CSc2nc3nccnc3c(=O)n2CCc2c[nH]c3ccccc23)c(C)c1	none (no result: ELG1 genotox, Rab9 promoter act, SMN2 splice enh, NPC1 prom act)
Cc1cc(C(=O)NNS(=O)(=O)c2cc(C(=O)O)ccc2Cl)c(C)n1-c1ccccc1	FLuc modulator 24µM (no result: SMN2 splice enh)
CCCN1CCC(=O)N(CCSc2ccccc2)CC1	FLuc modulator inconclusive, ELG1 genotox inconclusive, Rab9 promoter act 3.5µM, NPC1 prom act 2.8µM (no result: SMN2 splice enh)
COc1ccccc1CNC(=O)c1nnn(CC(=O)Nc2c(C)cccc2C)c1N	none (no result: ELG1 genotox, Rab9 promoter act, SMN2 splice enh, NPC1 prom act)
COc1ccc(-c2csc(-c3ccccc3)n2)c(OC)c1	FLuc modulator 3.4µM, ELG1 genotox 4.6µM, Rab9 promoter act inconclusive, SMN2 splice enh 11µM, NPC1 prom act inconclusive
Cc1ccc(OCC(=O)Nc2cc(-c3nc4ccccc4[nH]3)ccc2C)c(C)c1	none (no result: ELG1 genotox, Rab9 promoter act, NPC1 prom act)
Cc1cccc(Cn2c(=O)n(-c3cc(C)cc(C)c3)c(=O)c3oc4ccccc4c32)c1	none (no result: ELG1 genotox, Rab9 promoter act, SMN2 splice enh, NPC1 prom act)
N=C(N)SCC(=O)O	none (no result: FLuc modulator, ELG1 genotox, Rab9 promoter act, NPC1 prom act)
O=C(CSc1nnc(-c2ccccc2)o1)N1CCCC1	FLuc modulator inconclusive, Rab9 promoter act inconclusive, NPC1 prom act inconclusive (no result: SMN2 splice enh)
COCCNC(=O)CCCn1c(SCC(=O)c2ccc(F)cc2)nc2c(sc3ccccc32)c1=O	none (no result: ELG1 genotox, Rab9 promoter act, NPC1 prom act)
CCN1C(=O)/C(=C2/C=CC=CN2C)SC1=S	none
CCOc1cccc(/C=C/c2ccc3cccc(O)c3n2)c1O	FLuc modulator 5.4µM, ELG1 genotox 23µM, Rab9 promoter act inconclusive, NPC1 prom act inconclusive (no result: SMN2 splice enh)
O=[N+]([O-])c1ccc(Cl)c(-c2ccc(/C=N/c3c(-c4ccco4)nc4ccccn34)o2)c1	Rab9 promoter act inconclusive
O=C(Nc1cccc(Cl)c1)Nc1csc([N+](=O)[O-])c1	FLuc modulator 19µM (no result: SMN2 splice enh)
CCCc1nc2ccc(NC(C)=O)cc2c(=O)n1Cc1ccc(Cl)cc1	FLuc modulator inconclusive, ELG1 genotox inconclusive, Rab9 promoter act inconclusive, NPC1 prom act 3.5µM
Nc1ccc(-c2nnn(Cc3ccccc3F)n2)cc1	FLuc modulator 15µM, ELG1 genotox inconclusive, Rab9 promoter act inconclusive, NPC1 prom act inconclusive (no result: SMN2 splice enh)
COc1ccc(Nc2nnc(SCC(=O)N3CCCC3)s2)cc1	FLuc modulator 16.9µM
Cc1ccccc1CNC(=O)CCS(=O)(=O)c1cc2c3c(c1)CCN3C(=O)CC2	none (no result: ELG1 genotox, Rab9 promoter act, SMN2 splice enh, NPC1 prom act)
CCOc1cccc(C(=O)Nc2cccc(-c3nnc(-c4ccccc4)o3)c2)c1	FLuc modulator 6.7µM
Cc1ccc(N2C(=O)CSC23C(=O)N(CC(=O)NC2CCCCC2)c2ccccc23)cc1 (stereo unspecified)	none (no result: ELG1 genotox, Rab9 promoter act, SMN2 splice enh, NPC1 prom act)
O=C(c1ccc(CSc2nc3ccncc3n2Cc2cccc(F)c2)cc1)N1CCCCC1	FLuc modulator inconclusive (no result: ELG1 genotox, Rab9 promoter act, NPC1 prom act)
CCOC(=O)c1cccc(NC(=O)c2cc3sccc3n2Cc2ccc(Cl)cc2)c1	none (no result: ELG1 genotox, Rab9 promoter act, NPC1 prom act)
Cc1ccc(NC(=O)c2cccs2)cc1NC(=O)c1ccc(F)cc1	FLuc modulator inconclusive (no result: SMN2 splice enh)
O=C(Cn1cnc2onc(-c3ccc(F)cc3)c2c1=O)Nc1cccc(C(F)(F)F)c1	none (no result: ELG1 genotox, Rab9 promoter act, SMN2 splice enh, NPC1 prom act)
Oc1ccc(-c2csc(NCc3ccco3)n2)cc1	FLuc modulator 11µM, ELG1 genotox 18µM
CCOc1ccccc1NC(=O)CCC(=O)Nc1ccccc1OCC	none
Cc1ccc(N2C(=O)C3C(C2=O)C2C=CC3C23CC3)cc1 (stereo unspecified)	FLuc modulator 10.7µM
CN(C(=O)c1ccccc1)c1nc2ccccc2s1	FLuc modulator 0.849µM, ELG1 genotox inconclusive, Rab9 promoter act 0.562µM, SMN2 splice enh 4.47µM, NPC1 prom act 0.282µM
CCOC(=O)c1noc2ncnc(N3CCN(c4cccc(Cl)c4)CC3)c12	none (no result: ELG1 genotox, Rab9 promoter act, SMN2 splice enh, NPC1 prom act)
CCOc1cc(/C=C(\C#N)c2nc3ccccc3[nH]2)ccc1OC(C)C(=O)O (stereo unspecified)	FLuc modulator 26.9µM (no result: SMN2 splice enh)
Cc1cccnc1NC(=S)Nc1ncccc1C	FLuc modulator 13.5µM, ELG1 genotox inconclusive, Rab9 promoter act 0.708µM, NPC1 prom act 1.26µM (no result: SMN2 splice enh)
COc1cccc(C(=O)NCCCNC(=O)c2ccccn2)c1	none (no result: SMN2 splice enh)
O=C(CCN1C(=O)/C(=C\c2ccccc2)SC1=S)N1CCCCC1	FLuc modulator inconclusive (no result: SMN2 splice enh)
c1ccc(-c2n[nH]c(-c3ccccn3)n2)nc1	FLuc modulator 15µM, ELG1 genotox 6.5µM, Rab9 promoter act 2.8µM, SMN2 splice enh 11µM, NPC1 prom act 3.5µM

Bioassay records: PubChem, National Center for Advancing Translational Sciences (NCATS)
